Laboratory results taken from PubChem BioAssay.
The source made the active and inactive calls.

Legend:
[1] = binders of probe aFSTL3 on microarray, primary screen, stem cell growth factor project, biochemical, small-molecule microarray, fluorescence 635/667 (AID 1064); details: higher = more signal;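 also: measures binding of the biotinylated anti-FSTL3 antibody to printed compounds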
[2] = binders from COS7 lysate, DM2A8 probe, primary screen, torsin A project, cell lysate, small-molecule microarray, fluorescence 635/667 (AID 1065); details: higher = more signal, COS7 lysate expressing mutant human TOR1A
[3] = binders of probe aFGF2 on microarray, primary screen, stem cell growth factor project, biochemical, small-molecule microarray, fluorescence 635/667 (AID 1067); details: higher = more signal;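 also: measures binding of biotinylated aFGF2 protein to printed compounds on slides; z-score merges feature fluorescence and signal-to-noise across triplicate slides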
[4] = binders of probe aFGF10 on microarray, primary screen, stem cell growth factor project, biochemical, small-molecule microarray, fluorescence 635/667 (AID 1071); details: higher = more signal;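 also: score merges 667 nm spot intensity and signal to noise from triplicate slides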
[5] = biological target: Neurogenic locus notch homolog protein 2 (Homo sapiens) (UniProt Q04721); experiment: Notch2 binders on small-molecule microarrays, primary screen, biochemical, small-molecule microarray, 635 nm fluorescence, stem cell growth factors (AID 1073); details: Notch2 binding, higher = more signal
Chain of Neurogenic locus notch homolog protein 2 (Homo sapiens) (Q04721 whole entry, looked up, canonical isoform): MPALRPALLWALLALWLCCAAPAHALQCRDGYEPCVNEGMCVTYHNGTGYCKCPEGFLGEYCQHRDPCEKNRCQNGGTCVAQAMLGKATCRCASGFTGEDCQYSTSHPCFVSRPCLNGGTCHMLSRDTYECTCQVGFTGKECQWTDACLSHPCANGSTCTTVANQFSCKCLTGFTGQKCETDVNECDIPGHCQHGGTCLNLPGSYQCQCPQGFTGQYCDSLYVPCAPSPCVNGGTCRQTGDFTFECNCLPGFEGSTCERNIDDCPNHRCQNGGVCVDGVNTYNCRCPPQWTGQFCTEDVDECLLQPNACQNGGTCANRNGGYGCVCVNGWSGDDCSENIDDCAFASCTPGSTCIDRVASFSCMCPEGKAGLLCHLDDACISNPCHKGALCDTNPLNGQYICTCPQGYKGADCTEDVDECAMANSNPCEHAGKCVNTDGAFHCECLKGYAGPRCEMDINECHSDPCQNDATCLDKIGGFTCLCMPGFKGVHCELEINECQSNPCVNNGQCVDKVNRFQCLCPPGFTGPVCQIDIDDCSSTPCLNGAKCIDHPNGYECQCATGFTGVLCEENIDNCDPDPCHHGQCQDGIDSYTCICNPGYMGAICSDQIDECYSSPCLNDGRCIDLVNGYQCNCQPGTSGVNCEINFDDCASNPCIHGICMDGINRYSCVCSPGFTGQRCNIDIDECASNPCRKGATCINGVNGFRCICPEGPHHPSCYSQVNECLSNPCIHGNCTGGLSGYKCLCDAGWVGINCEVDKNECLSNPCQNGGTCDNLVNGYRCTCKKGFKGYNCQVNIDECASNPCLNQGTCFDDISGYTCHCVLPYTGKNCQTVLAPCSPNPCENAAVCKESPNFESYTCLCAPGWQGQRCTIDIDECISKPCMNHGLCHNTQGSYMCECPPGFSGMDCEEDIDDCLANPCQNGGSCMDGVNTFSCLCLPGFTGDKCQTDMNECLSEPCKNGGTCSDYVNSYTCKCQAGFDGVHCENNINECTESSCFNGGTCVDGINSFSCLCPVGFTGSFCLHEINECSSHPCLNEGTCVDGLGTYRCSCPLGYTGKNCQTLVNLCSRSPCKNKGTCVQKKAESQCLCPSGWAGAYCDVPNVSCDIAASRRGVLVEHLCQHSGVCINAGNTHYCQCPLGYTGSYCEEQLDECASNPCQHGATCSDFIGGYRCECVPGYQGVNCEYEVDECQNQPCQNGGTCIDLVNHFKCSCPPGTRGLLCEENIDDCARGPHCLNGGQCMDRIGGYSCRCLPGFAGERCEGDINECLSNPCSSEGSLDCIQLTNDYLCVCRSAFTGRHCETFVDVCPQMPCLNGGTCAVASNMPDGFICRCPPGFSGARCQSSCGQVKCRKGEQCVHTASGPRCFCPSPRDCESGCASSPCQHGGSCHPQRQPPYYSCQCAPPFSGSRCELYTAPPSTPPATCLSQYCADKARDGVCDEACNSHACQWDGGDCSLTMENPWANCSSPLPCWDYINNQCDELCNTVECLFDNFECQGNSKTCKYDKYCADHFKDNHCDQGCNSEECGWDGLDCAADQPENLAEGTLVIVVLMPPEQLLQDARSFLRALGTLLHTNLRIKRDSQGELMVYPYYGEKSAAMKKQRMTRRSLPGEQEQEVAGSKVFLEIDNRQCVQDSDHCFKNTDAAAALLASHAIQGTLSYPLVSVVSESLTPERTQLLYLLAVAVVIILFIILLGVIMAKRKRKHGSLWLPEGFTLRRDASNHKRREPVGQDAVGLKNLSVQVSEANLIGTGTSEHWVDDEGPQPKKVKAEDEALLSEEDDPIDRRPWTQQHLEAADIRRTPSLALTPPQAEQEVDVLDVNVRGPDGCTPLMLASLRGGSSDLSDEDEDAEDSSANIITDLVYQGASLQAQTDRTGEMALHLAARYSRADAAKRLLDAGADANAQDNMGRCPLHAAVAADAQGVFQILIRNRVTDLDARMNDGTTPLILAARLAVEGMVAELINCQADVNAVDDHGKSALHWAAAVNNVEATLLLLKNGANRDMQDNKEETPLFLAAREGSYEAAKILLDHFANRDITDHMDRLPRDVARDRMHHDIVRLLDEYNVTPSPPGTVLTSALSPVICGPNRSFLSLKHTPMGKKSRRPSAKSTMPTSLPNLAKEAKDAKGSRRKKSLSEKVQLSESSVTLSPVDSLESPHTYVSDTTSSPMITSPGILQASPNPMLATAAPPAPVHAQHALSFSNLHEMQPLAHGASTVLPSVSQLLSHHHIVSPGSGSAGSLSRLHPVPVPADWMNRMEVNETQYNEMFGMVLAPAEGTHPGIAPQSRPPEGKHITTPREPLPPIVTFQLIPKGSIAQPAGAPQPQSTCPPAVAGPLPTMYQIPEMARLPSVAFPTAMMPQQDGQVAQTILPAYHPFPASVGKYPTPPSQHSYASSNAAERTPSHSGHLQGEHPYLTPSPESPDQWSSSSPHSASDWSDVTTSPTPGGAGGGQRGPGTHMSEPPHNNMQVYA

[6] = biological target: Pro-neuregulin-1, membrane-bound isoform (Homo sapiens) (UniProt Q02297); experiment: NRG1 binders on small-molecule microarrays, primary screen, psychiatric disease protein project, biochemical, small-molecule microarray, fluorescence 635/667 (AID 1075); details: NRG1 binding, 635 nm fluorescence, higher = more signal;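 also: score combines 667 nm spot fluorescence with signal to noise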
Chain of Pro-neuregulin-1, membrane-bound isoform (Homo sapiens) (Q02297 whole entry, looked up, the tested form may be a part, canonical isoform): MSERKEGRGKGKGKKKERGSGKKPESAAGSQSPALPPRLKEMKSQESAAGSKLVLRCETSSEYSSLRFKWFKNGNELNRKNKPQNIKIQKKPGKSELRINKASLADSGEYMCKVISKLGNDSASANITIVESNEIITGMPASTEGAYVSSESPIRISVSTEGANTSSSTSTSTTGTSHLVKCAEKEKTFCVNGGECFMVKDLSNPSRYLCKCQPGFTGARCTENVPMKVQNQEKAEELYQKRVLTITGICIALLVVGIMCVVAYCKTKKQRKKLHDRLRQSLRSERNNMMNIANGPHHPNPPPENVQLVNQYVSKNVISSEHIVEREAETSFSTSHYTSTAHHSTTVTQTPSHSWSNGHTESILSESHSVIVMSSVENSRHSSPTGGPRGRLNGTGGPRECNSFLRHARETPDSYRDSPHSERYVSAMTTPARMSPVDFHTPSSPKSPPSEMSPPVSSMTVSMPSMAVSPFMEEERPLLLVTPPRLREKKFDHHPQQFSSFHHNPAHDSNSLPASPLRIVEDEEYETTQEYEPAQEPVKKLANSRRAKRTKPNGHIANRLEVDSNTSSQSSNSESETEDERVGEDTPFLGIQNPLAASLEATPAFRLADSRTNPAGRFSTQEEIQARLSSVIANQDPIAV

[7] = system: Neuregulin-1 EGF-like domain; experiment: binders of neuregulin-1 EGF-like domain, primary screen, biochemical, small-molecule microarray, 635 nm fluorescence (AID 1081); details: small-molecule microarray binding, higher = more signal;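 also: binding of the protein to compounds printed on small-molecule microarray slides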
[8] = FRG1 promoter luciferase signal modulators, primary screen, FRG1 inhibition for FSHD, cell-based, C2C12 myotubes, firefly/Renilla luciferase, luminescence (AID 1084); details: higher = more signal, called active from +8 up or from −8 down
[9] = binders of probe aFST on microarray, primary screen, stem cell growth factor project, biochemical, small-molecule microarray, fluorescence 635/667 (AID 1086); details: higher = more signal;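 also: score merges 667 nm fluorescence with signal-to-noise of each printed compound spot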
[10] = binders of probe aHhip on microarray, primary screen, stem cell growth factor project, biochemical, small-molecule microarray, fluorescence 635/667 (AID 1087); details: higher = more signal;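 also: score merges spot fluorescence at 667nm with spot signal to noise ratio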
[11] = system: PRMT1 (protein arginine N-methyltransferase 1); experiment: PRMT1 binders on small-molecule microarrays, primary screen, biochemical, small-molecule microarray, 635 nm fluorescence (AID 1088); details: small-molecule microarray binding, higher = more signal;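 also: binding of Prmt1 protein to compounds spotted on small-molecule microarray slides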
[12] = yeast growth modulation, basal conditions, primary screen, YJM789 clinical isolate, OD600, 24 h (AID 1089);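 also: growth of clinical yeast isolate S. cerevisiae YJM 789 seeded 1000 cells per well; test concentration not given here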; details: S. cerevisiae YJM789 growth, higher = more signal, called active from +8 up or from −8 down
[13] = fission yeast growth modulation, primary screen, strain 972, OD600, 24 h, no modulator (AID 1090);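 also: basal condition with compound alone and no growth modifier present; test concentration not given here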; details: S. pombe 972 growth, higher = more signal, called active from +8 up or from −8 down
[14] = S. cerevisiae growth modulation with rapamycin, primary screen, strain BY4716, OD600, 96 h (AID 1091); details: higher = more signal, called active from +8 up or from −8 down; also: test concentration not given here
[15] = biological target: Torsin-1A-interacting protein 2 (Homo sapiens) (UniProt Q8NFQ8); experiment: LULL1 binders on small-molecule microarray, primary screen, cell lysate, human LULL1 lysate, 635/667 nm fluorescence (AID 1092); details: hLULL1 lysate binding, 635 nm fluorescence, higher = more signal;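 also: probe is lysate of COS7 cells overexpressing human LULL1; score merges per-feature 667 nm fluorescence with signal-to-noise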
Chain of Torsin-1A-interacting protein 2 (Homo sapiens) (Q8NFQ8 whole entry, looked up): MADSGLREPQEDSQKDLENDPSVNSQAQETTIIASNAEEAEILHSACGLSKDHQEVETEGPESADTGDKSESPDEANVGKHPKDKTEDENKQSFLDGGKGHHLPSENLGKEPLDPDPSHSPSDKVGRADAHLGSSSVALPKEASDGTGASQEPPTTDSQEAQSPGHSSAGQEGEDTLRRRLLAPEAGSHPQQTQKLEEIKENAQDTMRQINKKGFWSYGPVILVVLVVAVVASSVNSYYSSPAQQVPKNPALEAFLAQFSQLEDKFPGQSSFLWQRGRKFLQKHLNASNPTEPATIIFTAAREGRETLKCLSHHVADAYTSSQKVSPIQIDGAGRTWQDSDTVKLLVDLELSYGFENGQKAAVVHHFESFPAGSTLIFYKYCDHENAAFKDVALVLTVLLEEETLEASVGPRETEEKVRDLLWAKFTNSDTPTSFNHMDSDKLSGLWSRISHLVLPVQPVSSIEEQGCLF

[16] = E. coli growth modulation, two-sided OD650, primary screen, E. coli filamentation project, strain DRC41, 24 h (AID 1093); details: OD650, 24 h, higher = more signal, called active from +8 up or from −8 down;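 also: MC1000 strain lacking acrAB efflux and sulA so SOS filamentation is blocked; test concentration not given here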
[17] = small-molecule microarray binders of probe aLefty2, primary screen, biochemical, biotinylated probe, 635/667 nm fluorescence (AID 1094); details: higher = more signal;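 also: score merges spot fluorescence near 667 nm with spot signal-to-noise ratio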
[18] = system: Noggin (protein binding on small-molecule microarray); experiment: Noggin binders on small-molecule microarray, primary screen, biochemical, 635/667 nm fluorescence (AID 1095); details: 635 nm fluorescence, higher = more signal;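 also: score merges 667 nm feature fluorescence with signal to noise over triplicate slides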
[19] = biological target: Neurogenic locus notch homolog protein 3 (Homo sapiens) (UniProt Q9UM47); experiment: NOTCH3 binders on small-molecule microarray, primary screen, biochemical, 635/667 nm fluorescence (AID 1096); details: NOTCH3 binding, 635 nm fluorescence, higher = more signal
[20] = small-molecule microarray binders of probe aEGFR, primary screen, biochemical, biotinylated probe, 635/667 nm fluorescence (AID 1097); details: higher = more signal;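 also: probe is a biotinylated anti-EGFR antibody binding compounds printed on slides; score combines fluorescence near 667 nm and signal to noise of each spot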

Structure (SMILES)	composite z-score [1]	composite z-score [2]	composite z-score [3]	composite z-score [4]	composite z-score [5]	composite z-score [6]	composite z-score [7]	z-score [8]	composite z-score [9]	composite z-score [10]	composite z-score [11]	z-score [12]	z-score [13]	z-score [14]	composite z-score [15]	z-score [16]	composite z-score [17]	composite z-score [18]	composite z-score [19]	composite z-score [20]
O=C1OC[C@@H](c2ccccc2)N2CC(/C=C/c3ccccc3)=CC12 (stereo not given in full)	0.528	-0.477	-0.222	-0.77	-1.18	-0.586	0.219	-0.639 (inactive)	-1.31	-0.268	-1.07	0.0482 (inactive)	-1.27 (inactive)	0.321 (inactive)	-0.79	0.701 (inactive)	-0.158	-1.37	-0.0841	-0.425
C[C@H]1C2=C3C(CC[C@H]4C(OCc5ccc(F)cc5C(F)(F)F)OC[C@](C)([C@@H]34)N(C(=O)OC(C)(C)C)C2)C2COC(=O)OCC21 (stereo not given in full)	0.42	-0.119	-0.0325	0.226	1.43	1.71	1.03	2.53 (inactive)	1.61	0.44	0.63	-0.271 (inactive)	-1.22 (inactive)	0.258 (inactive)	3.52	-1.4 (inactive)	0.453	-0.618	1.07	-0.019
O=C1OCC=C[C@H]2OC34C=CCN(Cn5nnc6ccccc65)C(=O)[C@H]3N(CCCCCCO)C(=O)[C@@H]4[C@@H]12 (stereo not given in full)	0.492	-0.334	-0.163	-0.54	-0.522	1.91	1.52	0.215 (inactive)	-0.116	-0.201	-0.184	-1.47 (inactive)	-1.19 (inactive)	-0.66 (inactive)	1.29	-0.218 (inactive)	-0.0356	-1.04	-0.0986	-0.195
NC(=O)NCC#Cc1ccc2c(c1)[C@]1(C(=O)N2)[C@H](c2ccc(O)cc2)N2[C@H](c3ccccc3)[C@H](c3ccccc3)OC(=O)[C@H]2[C@@H]1C(=O)Nc1nc2ccccc2s1	0.289	0.21	-0.0222	0.478	0.768	0.434	0.633	0.63 (inactive)	0.185	0.0881	1.39	4.88 (inactive)	4.35 (inactive)	8.57 (active)	1.07	1.06 (inactive)	0.122	1.05	0.362	-0.0975
COc1ccccc1CN1C(=O)c2ccccc2[C@@H](C(=O)NC(C)C)[C@@H]1c1ccc(CO)cc1	-0.0001	-0.487	0.0451	0.761	1.53	1.13	1.31	-1.41 (inactive)	0.676	0.281	1.51	-0.309 (inactive)	-0.0831 (inactive)	-0.352 (inactive)	2.36	1.02 (inactive)	0.12	0.885	1.09	0.14
[N-]=[N+]=NCc1ccccc1[C@H]1OC(c2ccc(OCCCO)cc2)=N[C@@]1(CCS(=O)(=O)c1ccccc1)C(N)=O	0.573	1.33	0.145	0.763	1.65	2.03	1.36	4.66 (inactive)	0.805	-0.0645	1.47	0.0249 (inactive)	-0.131 (inactive)	-0.595 (inactive)	3.36	-0.199 (inactive)	0.074	0.086	0.861	0.0929
COc1ccc([Si](C)(C)[C@H]2[C@H](CCn3cc([C@H](O)c4ccccc4)nn3)O[C@@]3(C(=O)N(Cc4ccc(N5CCOC5=O)cc4)c4ccccc43)[C@@H]2C)cc1	0.365	-0.437	-0.204	-0.111	-1.11	0.276	-0.426	-1.58 (inactive)	-0.757	-0.236	-0.562	1.75 (inactive)	1.78 (inactive)	3.45 (inactive)	-0.241	0.28 (inactive)	-0.0713	-1.49	-0.865	-0.227
CN(C)C(=O)[C@]1(CCC(=O)OC(C)(C)C)N=C(c2ccc(OCCCO)cc2)O[C@@H]1c1ccccc1	-0.175	0.527	-0.016	0.776	1.3	1.91	1.4	0.788 (inactive)	0.268	-0.0645	0.637	0.182 (inactive)	-0.993 (inactive)	-0.273 (inactive)	3.56	1.27 (inactive)	0.0601	-0.674	-0.301	0.625
CC(CO)N1C(=O)[C@@H]2C3C(=O)OCCC/C=C\[C@H]3OC23C=CCN(Cn2nnc4ccccc42)C(=O)[C@@H]13 (stereo not given in full)	-0.185	-0.469	-0.107	0.285	-0.722	1.7	1.34	-1.11 (inactive)	-0.161	0.21	-1.18	0.216 (inactive)	-0.152 (inactive)	-0.637 (inactive)	-1.1	0.333 (inactive)	-0.198	-0.254	0.219	-0.152
COCCOC(=O)N1C(=O)[C@@]2(c3cc(C#CC4(O)CCCCCC4)ccc31)[C@H](c1ccccc1OCCO)N1[C@H](c3ccccc3)[C@H](c3ccccc3)OC(=O)[C@H]1[C@@H]2C(N)=O	-0.452	0.447	0.0038	0.498	1.35	0.102	1.16	-1.17 (inactive)	0.489	-0.0672	1.54	1.74 (inactive)	0.699 (inactive)	5.17 (inactive)	2.24	-0.175 (inactive)	-0.102	1.06	1.05	0.0254
